Screening results as filed in PubChem.
Only some compounds are listed: those with a hit (about 3.9% of all), similar ones and a draw of the others.
USP2a block: blocks human ubiquitin-specific protease USP2a; Potency, µM (titrated, usually from 38.3 µM), actives largely listed as inhibitors; USP2 core, Ub-CHOP2 coupled fluorogenic reporter, 485/531; AID 463254; O75604; 0.01% of 330,000 active
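Cell-free coupled assay: 10nM USP2 core preincubated 30min RT with compound in Tris-HCl pH 8.0/CaCl2/CHAPS buffer, then 25nM Ub-CHOP2 and 25nM reporter substrate; fluorescence (Ex 485/Em 531) read after 60min RT, normalized to NEM inhibition, concentration-response curves fitted.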
D1 PAM: potentiators of human D1 dopamine receptor; potentiation, % at 10 µM; HEK293 TREx D1 cells, calcium flux, dopamine EC20 potentiation; 0.036% of 360,000 active; P21728; in the data active = potentiation above about 30%
Target sequence (P21728 whole entry, looked up): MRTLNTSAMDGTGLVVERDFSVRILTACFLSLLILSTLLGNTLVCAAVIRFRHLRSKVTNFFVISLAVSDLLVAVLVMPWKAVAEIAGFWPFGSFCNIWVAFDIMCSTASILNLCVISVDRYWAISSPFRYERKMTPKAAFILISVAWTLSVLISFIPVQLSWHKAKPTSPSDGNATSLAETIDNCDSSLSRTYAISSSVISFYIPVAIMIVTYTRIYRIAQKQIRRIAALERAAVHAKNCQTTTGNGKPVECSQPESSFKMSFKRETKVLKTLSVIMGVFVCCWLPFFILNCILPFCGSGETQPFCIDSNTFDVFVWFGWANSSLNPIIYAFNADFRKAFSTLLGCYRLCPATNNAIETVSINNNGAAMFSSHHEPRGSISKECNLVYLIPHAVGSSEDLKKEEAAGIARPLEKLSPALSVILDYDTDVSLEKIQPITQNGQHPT
D1 antagonist: blocks dopamine activation of the human D1 receptor; 3.2% of 360,000 active; HEK293 TREx D1 cells, calcium flux, dopamine EC80; active compounds read low; activity change, negative = inhibition, % at 10 µM; P21728; in the data active = activity change below about -30%
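Compound effects on dopamine-evoked calcium signalling were measured in tetracycline-induced HEK293 Trex D1 cells. Dopamine at EC80 followed a 180 s compound pre-read, and fluorescence was tracked kinetically for 180 s more.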
Eya2 phos inh: inhibitors of human Eya2 phosphatase activity. recombinant Eya2, OMFP fluorescence dephosphorylation (OMFP is methylfluorescein phosphate). Potency, µM (series often up to 76.9 µM), actives largely listed as inhibitors. 0.006% of 330,000 active. AID 488837
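Eya2 protein (added as 0.2 uM solution) was preincubated with compound for 10 min at ambient temperature in 50 mM HEPES pH 7.5, 50 mM NaCl, 5 uM MgCl2, 0.05% BSA, 1 mM DTT. OMFP (added at 50 uM) then reacted 10 min; fluorescence read at 485/525 nm.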
D1 ag: activates the human D1 dopamine receptor; 1% of 360,000 active; P21728; HEK293 T-REx D1 cells, calcium flux, agonist mode; AID 504660; activation, % at 2 µM; in the data active = activation above about 30%
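Agonism was scored from calcium flux recorded over 180 s (1 read/s) after pintool compound addition, following a 10-cycle baseline. Cells were inducible force-coupled HEK293 TREx D1, plated overnight at 30 C and loaded with no-wash calcium dye.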
GALK inh: inhibitors of human galactokinase; Potency, µM (highest dose often 57.5 µM), usual class: inhibitors; Purified GALK, Kinase-Glo residual ATP luminescence; 0.007% of 270,000 active
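ATP-depletion format; final 35 uM ATP, 100 uM D-galactose, 5 nM enzyme; pH 8.0 HEPES/Mg2+ buffer; 60 min RT; luminescence read 10 min after detection reagent.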
A number is an active result; – = inactive; ? = inconclusive; · = no result given. Unless noted, calls come from the whole dose curve; as a rule, active = well fitted inhibition curve with a large enough effect; inconclusive = small, poorly fitted or top-dose-only effect, or effect the other way; inactive = flat fitted curve, though single readings scatter.

SMILES	USP2a block	D1 PAM	D1 antagonist	Eya2 phos inh	D1 ag	GALK inh
CCN(CC)Cc1c(O)ccc2c(-c3ccccc3)cc(=O)oc12	–	–	-31	–	–	–
CCSc1nnc(NC(=O)Cc2ccc(OC)cc2)s1	–	–	-47	–	–	–
COc1ccc(C(=O)Nc2nnc(SCC(=O)NCC3CCCO3)s2)cc1OC (stereo not drawn)	–	–	-30	–	–	–
CCN1CCN(c2ccc(NC(=O)Cc3ccccc3)cc2)CC1	–	–	-61.9	–	–	–
CCc1ccccc1NC(=O)CCS(=O)(=O)c1cccc2nonc12	·	–	–	·	–	·
Cc1ccc(C(=O)NC2CCN(CCCC(=O)c3ccc(F)cc3)CC2)cc1	–	–	-38	–	–	–
C#CCOCCOCCOCCNc1nc(N2CCN(C(=O)CCCCCCCCCCNC(=O)[C@H]([C@@H](C)CC)n3cc(CCCCCN)nn3)CC2)nc(N2CCN(C(=O)CCCCCCCCCCNC(=O)[C@H]([C@@H](C)CC)n3cc(CCCCN=C(N)N)nn3)CC2)n1	?	–	–	–	–	·
CCOc1ccc(NC(=O)Cn2cc(C(=O)c3ccco3)c3ccccc32)cc1	–	–	–	–	–	–
Cc1cccc(C)c1NC(=O)C(NC=O)c1ccc(N(C)C)cc1 (stereo not drawn)	–	–	–	–	–	–
O=C(NCc1ccc(F)cc1)c1cc2n(n1)CCCN(Cc1ccc(F)cc1)C2=O	·	–	–	·	–	·
Cc1ccc(OCCCCn2cnc3ccccc32)cc1	–	–	-37	–	–	–
Cc1nn(C(=O)c2ccccc2)c(C)c1S(=O)(=O)N1CCOCC1	·	–	–	·	–	·
COCCn1c(=NC(=O)c2nc3ccccc3s2)sc2cc(S(C)(=O)=O)ccc21	–	–	-85	–	–	–
COC(=O)c1nc(NC(=O)C(C)(C)C)n[nH]1	–	–	-42	–	–	–
COc1ccccc1N/C(N)=N/c1nc(C)cc(C)n1	–	–	-34	–	–	–
CC(=O)Nc1ccc(NC(=O)C(C)OC(=O)/C(C#N)=C/c2ccc(N(C)C)cc2)cc1 (stereo not drawn)	–	–	–	–	83.8	·
Cc1ccc(C(=O)/C=C/c2cn(CC(O)CN3CCOCC3)c3ccccc23)cc1 (stereo not drawn)	–	–	–	–	–	–
CCOc1ccccc1NC(=O)c1cn(C2CCCCC2)c(=O)c2c1c1ccccc1n2C	·	–	–	·	–	·
COc1ccc(NCc2cc3cc4c(cc3n(CC(=O)Nc3ccc(F)cc3F)c2=O)OCO4)cc1	·	–	–	·	66.0	·
Cc1ccc(NC(=O)Cn2c(=O)n(Cc3nc(-c4ccccc4)no3)c(=O)c3ccccc32)c(C)c1	·	–	–	·	–	·
Cc1c(NC(=O)c2cc(-n3cnnc3)ccc2Cl)cccc1-c1nc2ccccc2o1	–	–	-44.1	–	–	–
CCOc1ccc(CC(=O)Nc2cccc(-c3ccc4nnc(C)n4n3)c2)cc1	–	–	-32	–	–	–
Cc1cccc2sc(N(CCCN(C)C)C(=O)COc3ccccc3)nc12	·	–	–	·	64	·
O=C(Nc1cccc(F)c1)C1CCN(S(=O)(=O)c2ccc3[nH]c4c(c3c2)CCCCC4)CC1	·	–	-31.6	·	–	·
O=[N+]([O-])c1cccnc1N1CCN(Cc2ccc3c(c2)OCO3)CC1	–	–	-36.6	–	–	–
SMILES	USP2a block	D1 PAM	D1 antagonist	Eya2 phos inh	D1 ag	GALK inh
Cc1cc(N2CCN(C)CC2)ccc1NC(=O)c1cccc(S(=O)(=O)N2CCc3ccccc3C2)c1	–	–	-87	–	–	–
Cc1ccc(S(=O)(=O)NCCc2cn3ccsc3n2)c(C)c1	·	–	–	·	–	·
CCCCN1C(=O)c2[nH]nc(-c3ccccc3O)c2C1c1ccc(OCc2ccccc2)cc1 (stereo not drawn)	·	–	–	·	–	·
CCNC(=O)c1ccc2nc(CCc3ccccc3)oc2c1	·	–	–	·	–	·
Cc1cc(C)cc(NC(=O)NCc2noc3ccccc23)c1	·	–	–	·	–	·
O=C(Cc1cccs1)NC1CC(=O)N(c2ccc(F)cc2)C1 (stereo not drawn)	·	–	·	·	–	·
Cc1cccc(CCNC(=O)C2CCCN(S(=O)(=O)c3ccc4c(c3)oc(=O)n4C)C2)c1 (stereo not drawn)	·	–	-50.2	·	–	·
C=CCNCCCCOc1cccc(Br)c1	–	–	–	–	32	–
Cc1ccc(-c2cc3nc(C)cc(C)n3n2)cc1	–	–	–	–	–	–
CCCCCS(=O)(=O)c1oc(-c2cccs2)nc1S(=O)(=O)c1ccc(C)cc1	·	–	–	·	–	·
Cc1ccc(-n2c(C)c(C)c3c(NCCN(C)C)ncnc32)cc1	–	–	-38.0	–	–	–
COc1cccc(C2=NOC(C(=O)Nc3cc(C)nn3-c3ccccc3)C2)c1OC (stereo not drawn)	–	–	–	–	–	–
COC(=O)c1ccc(OC)c(CN2CCCN(Cc3cc(C)ccc3C)S2(=O)=O)c1	–	–	–	–	–	–
O=C1COc2ccc(C(=O)COC(=O)Cc3ccccc3F)cc2N1	–	–	–	–	–	–
O=C(Nc1ccc(Br)cc1)N1CCCCCC1	–	–	-50	–	–	–
CCn1nc(C)cc1C(=O)Sc1ccc(Cl)cc1Cl	–	–	–	–	–	–
C#Cc1ccc(CN2CCC(Oc3cc(C(=O)NC4CC4)ccc3OC)CC2)cc1	–	–	-45.0	–	–	·
Cc1ccccc1N1CCN(CCCCN2C(=O)C3CCCN3C2=O)CC1 (stereo not drawn)	–	–	-57	–	–	–
Cc1cccc(-n2c(=O)[nH]c3c(C(N)=O)nc(CC(C)C)nc32)c1	–	–	-35.8	–	–	–
CCOc1ccc(S(=O)(=O)Nc2nc3ccccc3nc2N2CCN(C)CC2)cc1	–	–	–	–	–	–
O=C(c1ccccc1)c1ccc(OCCOCCN2CCN(Cc3ccccc3)CC2)cc1	–	–	-33.2	–	–	–
N#CC1(Nc2cccc(Br)c2)C(=O)Nc2ccccc21 (stereo not drawn)	–	–	–	–	53	–
CCCC(=O)Nc1ccc(C(=O)NCc2ccccc2Cl)cc1	–	–	–	–	–	–
Cc1nnsc1C(=O)N/N=C/c1ccc2ccccc2c1O	–	–	–	–	138	–
Clc1nssc1=Nc1ccc(Br)cc1	–	–	–	–	34	–
CS(=O)(=O)N1CCC(C(=O)Nc2cccc([N+](=O)[O-])c2)CC1	–	–	·	–	–	–
CCOc1ccc(NC(=O)CCn2cnc3onc(-c4ccc(F)cc4)c3c2=O)cc1	·	–	–	·	–	·
CSc1ccc(-c2nc3ncccn3c2Nc2ccc(C)c(C)c2)cc1	·	–	–	·	–	·
